Compound activity (PubChem BioAssay)
MazEF act = MazEF (E. coli) toxin RNase activation. P0AE70. FAM/BHQ RNA-DNA oligo cleavage fluorescence, 5 h. activation, % at 20 µM. hit rate 0.32% among 350,000; in the data active = activation above about 50%
Target sequence (P0AE70 whole entry, looked up): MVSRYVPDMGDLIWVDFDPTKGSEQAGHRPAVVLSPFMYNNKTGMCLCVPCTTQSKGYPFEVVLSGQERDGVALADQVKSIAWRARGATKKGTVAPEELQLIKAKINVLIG
CCHF vOTU inh-1 = blocks the CCHF virus ovarian tumor domain protease; CCHFV vOTU protease, Pep-AMC fluorescence; inhibition, % at 11.5 µM; hit rate 0.55% among 370,000; AID 651958; note: 0% = vehicle wells with enzyme and 100% = no enzyme wells
SARS 3CLpro inh = SARS-CoV 3CLpro protease inhibition; P0C6X7; AID 1706; hit rate 0.14% among 290,000; recombinant SARS-CoV 3CLpro, quenched FRET peptide cleavage; inhibition, % at 6 µM; in the data active = inhibition above about 12%
Sa ugtP lethal = kills S. aureus RN4220 lacking UgtP. S. aureus RN4220 ugtP deletion, OD600 growth, 16 h. growth inhibition, % (no concentration beside the values). hit rate 0.54% among 330,000; in the data active = growth inhibition above about 68%;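 note: plate controls were untreated wells for no effect and antibiotic for full effect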
Mtb betalactam = beta-lactam sensitization of Mtb H37Rv. inhibition, % at 25 µM. M. tuberculosis H37Rv growth with meropenem, percent inhibition. hit rate 0.27% among 330,000. AID 434955; call rule not given here;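 note: growth measured after seven days incubation then overnight dye step; 0% = bacteria only wells and 100% = bacteria with antibiotic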
Sa RN4220 lethal = kills Staphylococcus aureus RN4220 | inhibition, % (concentration not given with the values) | S. aureus RN4220 growth, OD600, 16 h | hit rate 0.33% among 330,000; in the data active = inhibition above about 85%;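 note: plate controls were untreated cells for no effect and reference antibiotic for full effect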
CCHF vOTU inh-2 = CCHFV vOTU protease inhibition, confirmation | shares compounds with CCHF vOTU inh-1 | Recombinant CCHFV vOTU, Pep-AMC fluorescence | inhibition, % at 11.5 µM | hit rate 17% among 1,900
* = called active by the depositor; i = inactive; x = not tested or not shown. Rows were chosen to be rich in hits. Some 1.3% of all compounds tested hit in one or more screens of this group. Cut-off read from the data, not from the text of the source, unless noted: active = inhibition above about 30%; inactive = the rest.

SMILES	MazEF act	CCHF vOTU inh-1	SARS 3CLpro inh	Sa ugtP lethal	Mtb betalactam	Sa RN4220 lethal	CCHF vOTU inh-2
CC(C)C1OC(CCc2ccccc2)Cc2[nH][nH]c(=O)c21 (configuration not stated)	x	33*	x	x	x	x	6
CCOC(=O)[C@]12CCC=C1N(Cc1ccco1)C(=O)[C@H](CC(=O)NCc1cccs1)C2	x	33*	x	x	x	x	-24
Cc1ccc(C)c(S(=O)(=O)Nc2cc3c4c(c2)CC(=O)N4CCC3)c1	0	-16	x	-6	-1	-2	x
CCn1c(COc2ccc3ccccc3c2C)nnc1SCC(=O)Nc1cccc(C(=O)O)c1	-7	33*	-2	4	4	0	4
CC1(C(=O)NCc2cccc(C(F)(F)F)c2)CCN1Cc1ccc(-c2ccccc2)o1 (configuration not stated)	x	34*	x	x	x	x	18
Cn1cccc1C=NN1CCN(c2ccccc2)CC1	x	x	x	-5	x	4	x
CCCN(CC(=O)Nc1ccccc1C)C(=O)C1CCN(S(=O)(=O)c2ccc3c(c2)OCCO3)CC1	7	35*	x	5	x	4	-13
CC(=O)c1ccc(NC(=O)c2ccc([N+](=O)[O-])o2)cc1	5	1	-6	66	100	26	x
NS(=O)(=O)c1ccc(NC2=CC(=O)C(=O)c3ccccc32)cc1	-1	100*	7	x	5	x	102*
CN(C)c1ccc(C=NNC(=O)C2COc3ccccc3O2)o1 (configuration not stated)	x	x	x	0	x	2	x
CCCn1c(O)c(N=NC(=O)CNC(=O)Cc2ccc(OC)cc2)c2ccccc21	7	32*	4	8	-3	3	-4
C/C(=N\Nc1ncc(Cl)cc1Cl)c1ccc(OC(F)F)cc1	1	-3	4	x	1	x	x
COC(=O)c1cc(S(=O)(=O)N2CCOCC2)c(Cl)cc1N1CCOCC1	-9	1	-2	-2	-14	2	x
COc1ccc(-c2csc(NC(=O)c3ccc(S(=O)(=O)N4CCc5ccccc5C4)cc3)n2)cc1	-1	-14	-1	4	7	-2	x
Nc1[nH][nH]c(=O)c1N=Nc1cccc(Cl)c1	4	32*	0	-1	-2	11	11
Cc1ccc([C@@H]2CC=C(C(=O)O)[C@H](c3ccc(Br)cc3)N2S(=O)(=O)c2ccccc2C)cc1	-7	39*	x	24	-1	23	12
CCCCCCCCN1C(=O)[C@H](CC(=O)N2CCCC2)C[C@@]2(C(=O)OCC)CCCC=C12	x	34*	x	x	x	x	20
CC=CC=NNc1nc(C)cc(=O)[nH]1	x	x	x	-2	x	9	x
Fc1cccc(Cc2c(-c3ccco3)nc3c(Cl)cc(C(F)(F)F)cn23)c1	x	31*	x	x	x	x	-4
COCc1cc(=O)[nH]c(N=C(N)Nc2ccc(Oc3ccccc3)cc2)n1	x	x	x	7	x	8	x
S=C(Nc1ccc2nsnc2c1)N1CCCCCC1	-25	36*	-1	2	4	-1	97*
FC(F)(F)c1cc(CO[C@@H]2CCCN[C@@H]2c2ccccc2)cc(C(F)(F)F)c1	6	33*	x	x	86	x	-3
Cc1ccc2nc(SCC(=O)NN=Cc3ccco3)cc(C)c2c1	x	x	x	10	x	12	x
CC1=NN(c2ccc(C)c(C)c2)C(=O)C1C(c1cccc(O)c1)C1C(=O)N(c2ccc(C)c(C)c2)N=C1C (configuration not stated)	5	42*	2	-2	10	12	11
O=C(NC(Cc1ccccc1)C(=O)OCc1ccccc1)c1nc[nH]c1C(=O)N1CCNCC1 (configuration not stated)	x	x	x	1	x	4	x
SMILES	MazEF act	CCHF vOTU inh-1	SARS 3CLpro inh	Sa ugtP lethal	Mtb betalactam	Sa RN4220 lethal	CCHF vOTU inh-2
COC(=O)C1=C(c2ccc(S(C)(=O)=O)cc2)CC2CCC1N2C(=O)NCc1ccc(C(F)(F)F)cc1 (configuration not stated)	x	x	x	-10	x	1	x
CCCN1CCCCC1C(=O)Nc1c(C)cccc1C (configuration not stated)	x	x	x	-1	x	5	x
COC(=O)CCCC1=CC2=C(c3ccccc3)C(=O)C(C)(OC(=O)C3CCCC3)C(=O)C2=CN1C1CCCCC1 (configuration not stated)	-1	33*	x	2	-4	1	22
NC(Cc1ccc([N+](=O)[O-])cc1)=NOC(=O)c1ccc(Br)cc1	x	x	x	4	x	-2	x
Cc1ccc(C=NNC(=O)c2cccc(S(=O)(=O)Nc3ccccc3Cl)c2)o1	x	x	x	15	x	9	x
CCn1nnnc1SCC(=O)N1N=C(c2cccs2)CC1c1cccs1 (configuration not stated)	-1	30*	x	1	x	2	-14
